Test system: LATS1
Conditions: concentration: 1 μM, replicates: in singlicate; n = 1
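Further: KINOMEscan kinase panel screen.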

In order of rising “%Inh” value:
1. O=c1cc(N2CCOCC2)nc2n(Cc3cccc4ccccc34)ccn12 [GSK2333389]  0%
2. CN1c2ccc(NCc3ccc(F)cc3)cc2-c2c(cnn2C)S1(=O)=O  0%
3. Cc1ccc(NC(=O)c2ccnc(N3CCN(C)CC3)c2)cc1-c1ccc(C(=O)NCC2CC2)cc1 [GW775604]  0%
4. COc1ccc(S(=O)(=O)NC2CCN(c3cc(C)nc(Nc4cccc(C#N)c4)n3)CC2)cc1.O=C(O)C(F)(F)F [GSK1653539]  0%
5. COc1ccc(Nc2nccc(N3CCC(NC(=O)Nc4cc(C)ccc4C)C3)n2)cc1 (centres unmarked) [GSK1379741]  0%
6. COC(=O)Nc1nc2cc(Oc3ccc(NC(=O)Nc4cc(F)ccc4F)cc3)ccc2[nH]1.Cl [GW701424]  0%
7. O=C(NCCNc1ccnc(Nc2ccc(F)cc2)n1)c1cc2ccccc2s1 [GSK1379874]  0%
8. CCn1cnc2c(N)ncnc21 [GW345098]  0%
9. O=c1cc(N2CCOCC2)nc2n(Cc3cccc(Cl)c3Cl)c(C3CC3)nn12 [GSK2358994]  0%
10. COc1ccc(COc2cc(-n3cnc4ccccc43)sc2C(N)=O)cc1 [GSK1024304]  0%
11. c1ccc(-c2n[nH]cc2-c2ccnc3ccccc23)nc1 [GW271431]  0%
12. CN(C1=C(c2ccccc2)C(=O)NC1=O)c1ccccc1 [SB-334860]  0%
13. COc1cc2c(cc1OC[C@@H](O)CO)ncc1c3ccc(C#N)cc3[nH]c21  0%
14. c1ccc(-c2cc(-c3c[nH]nc3-c3ccccn3)ccn2)cc1 [GW576604]  0%
15. COc1cc2c(cc1OCCN1CCN(C)CC1)ncc1c3ccc(C#N)cc3[nH]c21  0%
16. CC(=O)Nc1ccc(COc2ccc(Nc3ccnc4cc(-c5ccccn5)ccc34)cc2)cc1.Cl [GW440148]  0%
17. COc1ccc(Nc2nccc(N3CCC(NC(=O)Nc4cccc(C(C)=O)c4)C3)n2)cc1 (centres unmarked) [GSK1379731]  0%
18. Cc1c2ccc(N(C)c3ccnc(Nc4cccc(S(N)(=O)=O)c4)n3)cc2nn1Cc1ccccc1.Cl.Cl [GW787226]  6%
19. Cl.Oc1cccc(Nc2ccnc3cc(-c4ccncc4)ccc23)c1 [GW494601]  6%
20. COc1ccc(CNC(=O)NC2CCN(c3ccnc(Nc4ccc(OC)cc4)n3)C2)cc1 (centres unmarked) [GSK1379727]  6%
21. NS(=O)(=O)CCc1cccc(Nc2nccc(-c3c(-c4cccc(NC(=O)c5c(F)cccc5F)c4)nn4ccccc34)n2)c1 [GSK336735]  7%
22. COCCNC(=O)c1ccc(-c2cc(C(=O)NC3CC3)cc(F)c2C)cc1 [GW868318]  10%
23. O=C1Cc2cc(Nc3nc(NCc4cccc(S(=O)(=O)C(F)(F)F)c4)ncc3C(F)(F)F)ccc2N1  11%
24. [2H]C([2H])(c1cccc(C(F)(F)F)c1C)n1ccn2c(=O)nc(N3CCOCC3)cc12 [GSK2336394]  11%
25. Cc1ccc(C(=O)NCC(N)=O)cc1-n1c(C)cc(OCc2ccc(F)cc2F)c(Br)c1=O  13%
26. Cn1cc(-c2ccc3c(c2)CCN3C(=O)Cc2ccccc2Cl)c2c(N)ncnc21 [GSK2608885]  15%
27. CCc1nc(-c2cccc(C)c2)c(-c2ccnc(NCc3ccccc3)c2)s1  21%
28. N#Cc1c(N2CCOCC2)sc(-c2ccn[nH]2)c1-c1ccc(Cl)cc1  22%
29. CC(C)(C)n1cnc2c(N)ncnc21 [SKF-97359]  24%
30. Cc1cccc(Cn2ccn3c(=O)cc(N4CCOCC4)nc23)c1 [GSK2297542]  28%
31. Cc1cccc(-c2nc(-c3ccc(S(C)(=O)=O)cc3)sc2-c2ccncc2)c1  36%
32. Fc1ccc(-c2nn3c(OCC(F)(F)F)cccc3c2-c2ccncc2)cc1 [GW514784]  41%
33. COc1cc2ncn(-c3cc(OCc4sccc4Cl)c(C(N)=O)s3)c2cc1OC [GSK448459]  47%
34. COc1ccc(Nc2ncc(C#N)c(Nc3ccccc3C(N)=O)n2)cc1N1CCN(C)CC1.Cl [GSK1558669]  78%

Test system: LATS2
Conditions: concentration: 1 μM, replicates: in singlicate; n = 1

In order of rising “%Inh” value:
1. CCc1nc(-c2cccc(C)c2)c(-c2ccnc(NCc3ccccc3)c2)s1  0%
2. O=c1cc(N2CCOCC2)nc2n(Cc3cccc4ccccc34)ccn12 [GSK2333389]  0%
3. CN1c2ccc(NCc3ccc(F)cc3)cc2-c2c(cnn2C)S1(=O)=O  0%
4. Cc1ccc(NC(=O)c2ccnc(N3CCN(C)CC3)c2)cc1-c1ccc(C(=O)NCC2CC2)cc1 [GW775604]  0%
5. Cc1ccc(C(=O)NCC(N)=O)cc1-n1c(C)cc(OCc2ccc(F)cc2F)c(Br)c1=O  0%
6. COCCNC(=O)c1ccc(-c2cc(C(=O)NC3CC3)cc(F)c2C)cc1 [GW868318]  0%
7. COc1ccc(Nc2nccc(N3CCC(NC(=O)Nc4cc(C)ccc4C)C3)n2)cc1 (centres unmarked) [GSK1379741]  0%
8. CC(C)(C)n1cnc2c(N)ncnc21 [SKF-97359]  0%
9. COc1cc2ncn(-c3cc(OCc4sccc4Cl)c(C(N)=O)s3)c2cc1OC [GSK448459]  0%
10. COC(=O)Nc1nc2cc(Oc3ccc(NC(=O)Nc4cc(F)ccc4F)cc3)ccc2[nH]1.Cl [GW701424]  0%
11. Cc1c2ccc(N(C)c3ccnc(Nc4cccc(S(N)(=O)=O)c4)n3)cc2nn1Cc1ccccc1.Cl.Cl [GW787226]  0%
12. O=C(NCCNc1ccnc(Nc2ccc(F)cc2)n1)c1cc2ccccc2s1 [GSK1379874]  0%
13. O=C1Cc2cc(Nc3nc(NCc4cccc(S(=O)(=O)C(F)(F)F)c4)ncc3C(F)(F)F)ccc2N1  0%
14. Cl.Oc1cccc(Nc2ccnc3cc(-c4ccncc4)ccc23)c1 [GW494601]  0%
15. COc1ccc(COc2cc(-n3cnc4ccccc43)sc2C(N)=O)cc1 [GSK1024304]  0%
16. COc1ccc(CNC(=O)NC2CCN(c3ccnc(Nc4ccc(OC)cc4)n3)C2)cc1 (centres unmarked) [GSK1379727]  0%
17. c1ccc(-c2cc(-c3c[nH]nc3-c3ccccn3)ccn2)cc1 [GW576604]  0%
18. Fc1ccc(-c2nn3c(OCC(F)(F)F)cccc3c2-c2ccncc2)cc1 [GW514784]  0%
19. CC(=O)Nc1ccc(COc2ccc(Nc3ccnc4cc(-c5ccccn5)ccc34)cc2)cc1.Cl [GW440148]  0%
20. [2H]C([2H])(c1cccc(C(F)(F)F)c1C)n1ccn2c(=O)nc(N3CCOCC3)cc12 [GSK2336394]  0%
21. COc1ccc(Nc2nccc(N3CCC(NC(=O)Nc4cccc(C(C)=O)c4)C3)n2)cc1 (centres unmarked) [GSK1379731]  0%
22. c1ccc(-c2n[nH]cc2-c2ccnc3ccccc23)nc1 [GW271431]  4%
23. NS(=O)(=O)CCc1cccc(Nc2nccc(-c3c(-c4cccc(NC(=O)c5c(F)cccc5F)c4)nn4ccccc34)n2)c1 [GSK336735]  7%
24. Cc1cccc(Cn2ccn3c(=O)cc(N4CCOCC4)nc23)c1 [GSK2297542]  10%
25. CN(C1=C(c2ccccc2)C(=O)NC1=O)c1ccccc1 [SB-334860]  14%
26. N#Cc1c(N2CCOCC2)sc(-c2ccn[nH]2)c1-c1ccc(Cl)cc1  15%
27. COc1cc2c(cc1OCCN1CCN(C)CC1)ncc1c3ccc(C#N)cc3[nH]c21  20%
28. CCn1cnc2c(N)ncnc21 [GW345098]  21%
29. COc1ccc(S(=O)(=O)NC2CCN(c3cc(C)nc(Nc4cccc(C#N)c4)n3)CC2)cc1.O=C(O)C(F)(F)F [GSK1653539]  25%
30. Cn1cc(-c2ccc3c(c2)CCN3C(=O)Cc2ccccc2Cl)c2c(N)ncnc21 [GSK2608885]  25%
31. O=c1cc(N2CCOCC2)nc2n(Cc3cccc(Cl)c3Cl)c(C3CC3)nn12 [GSK2358994]  27%
32. COc1cc2c(cc1OC[C@@H](O)CO)ncc1c3ccc(C#N)cc3[nH]c21  41%
33. Cc1cccc(-c2nc(-c3ccc(S(C)(=O)=O)cc3)sc2-c2ccncc2)c1  50%
34. COc1ccc(Nc2ncc(C#N)c(Nc3ccccc3C(N)=O)n2)cc1N1CCN(C)CC1.Cl [GSK1558669]  98.9%

— paper PMC5540273 (PLoS ONE, 2017)
